# Test results: article PMC7819943, “Rice protein-binding microarrays: a tool to detect cis-acting elements near promoter regions in rice”
# The full ranking holds about 39,000 sequences; the median of “fluorescence intensity (a.u.)” is about 4,300, and the highest 2% start at about 39,000. The sample as a whole holds a higher share of the highest values than the screen did.
# Target: T1, OsSMF1 (Oryza sativa, UniProt Q6ZLB0 1-436)
# T1 sequence: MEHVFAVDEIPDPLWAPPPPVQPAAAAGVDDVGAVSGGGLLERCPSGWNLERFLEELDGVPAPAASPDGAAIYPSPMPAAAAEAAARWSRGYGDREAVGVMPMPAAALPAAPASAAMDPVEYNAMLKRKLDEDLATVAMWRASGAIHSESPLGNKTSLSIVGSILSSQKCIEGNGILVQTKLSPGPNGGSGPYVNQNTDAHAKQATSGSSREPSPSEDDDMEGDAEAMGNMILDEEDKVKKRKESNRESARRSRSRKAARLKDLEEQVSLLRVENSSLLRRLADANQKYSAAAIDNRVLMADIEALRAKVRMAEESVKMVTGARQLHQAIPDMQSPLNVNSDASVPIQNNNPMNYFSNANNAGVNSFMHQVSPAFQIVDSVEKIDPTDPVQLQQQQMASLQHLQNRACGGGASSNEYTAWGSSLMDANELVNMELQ
# Test: protein-binding microarray (RPBM); PBS, 2% BSA, 51.3 ng/ul salmon testes DNA, 50 uM zinc acetate, 200 nM TF, 25 C, 1 h; high values mean tight binding
# Details: protein: recombinant; tags: N-terminal polyhistidine and DsRed monomer fusion (pET32a); chain copies: 2; label: CyDye5-dUTP incorporated in the synthesized complementary strand; 3' TTTTT single-stranded linker to array surface; dsDNA, one strand shown
# Summary of the method: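 Binding signal is reported as fluorescence intensity per feature (arbitrary units) from an Axon 4000B scanner. Incubation used 200 nM of each Ni–NTA-purified, N-terminally polyhistidine- and DsRed-fused transcription factor from E. coli BL21-CodonPlus on a double-stranded custom Agilent array for 1 h at 25 °C, with 50 µM zinc acetate in the buffer, followed by washing.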
row,Sequence,binding signal
1,AAGTAGGCGTAGTTAAATCAAATGAGTGCTGTGCTGTCCACGGAGTCACCTAGTGCAG,3400 fluorescence intensity (a.u.)
2,GCTTATCGATAAACTCAGTGTATTTGCATTCAAATTTTGACGGAGTCACCTAGTGCAG,3660 fluorescence intensity (a.u.)
3,TCGATCGACATGGTGAATTGGCGATCGGGTTGGCTCGGCTCGGAGTCACCTAGTGCAG,3170 fluorescence intensity (a.u.)
4,CACCCGTGCGTAATCATGACGCCGGGGTGACGTCACCATCCGGAGTCACCTAGTGCAG,30200 fluorescence intensity (a.u.)
5,TCCCTCCTCCCCGTCGTCACAAGCCACGTCATCGATCCGCCGGAGTCACCTAGTGCAG,40000 fluorescence intensity (a.u.)
6,ATGCTAACCAACTAAAATACTTTTCCATGTACCTTACAAGCGGAGTCACCTAGTGCAG,60000 fluorescence intensity (a.u.)
7,TTTTCCAACTTACCTCCTTCATTTTCCACGCGCACATTTTCGGAGTCACCTAGTGCAG,65500 fluorescence intensity (a.u.)
8,GTTTTGACCCGGTTTTGGTCTACGTGGCGCTGAGTCAGCGCGGAGTCACCTAGTGCAG,29900 fluorescence intensity (a.u.)
9,GCGTGGAGTGGAGAGTGGAGAGGCATGGGAGGCATGGCAGCGGAGTCACCTAGTGCAG,42900 fluorescence intensity (a.u.)
10,GGCCGCGTAGGCGCCACATCAGCCAAAACCACCATCAAAACGGAGTCACCTAGTGCAG,4590 fluorescence intensity (a.u.)
11,TTGGGCGGCGGTGCGGGGAGGCTGAGGGGCGGCGCCGGCGCGGAGTCACCTAGTGCAG,3580 fluorescence intensity (a.u.)
12,TGTTTTCTAATATTTACAATCAGATCCCTTGAGTGAGTCACGGAGTCACCTAGTGCAG,4150 fluorescence intensity (a.u.)
13,CGGCCGCCGCGACACCCGCCGCCACGTCGCCCCGCCACGCCGGAGTCACCTAGTGCAG,9460 fluorescence intensity (a.u.)
14,ATCGAATTGTCACGTAAGCGCCACGTCAATGCTACGTCAGCGGAGTCACCTAGTGCAG,26100 fluorescence intensity (a.u.)
15,ATCCATTGCTGCTTTCAGCTGAGTCACCAACTCCTATCCACGGAGTCACCTAGTGCAG,14100 fluorescence intensity (a.u.)
16,GGTATTGCTGTATTTATTTTGGTGTGGTTGAGAGTCTAGTCGGAGTCACCTAGTGCAG,4096 fluorescence intensity (a.u.)
17,CGGATTCTCGTCGGCTTCGGCGACCGGAAGAGGAGAGGAGCGGAGTCACCTAGTGCAG,3230 fluorescence intensity (a.u.)
18,CCAAGCAAGCATACAGAGAGCAATAAAAGTATAAAACACACGGAGTCACCTAGTGCAG,4950 fluorescence intensity (a.u.)
19,CGCGCCGTCGTCCAGCCACCGTCACGCCGCGCGGGGCGCCCGGAGTCACCTAGTGCAG,3830 fluorescence intensity (a.u.)
20,TTCTACAACTTGGACCATAAAACGTGTAGTTTTGTGAAATCGGAGTCACCTAGTGCAG,3570 fluorescence intensity (a.u.)
21,GCCACTTGCCCAGGTCACGCACACATTATTGAGCGAGCGACGGAGTCACCTAGTGCAG,4590 fluorescence intensity (a.u.)
22,TTTAATTGTTCTGCGATTACGGTAGAAATAGATCGGGCTTCGGAGTCACCTAGTGCAG,3210 fluorescence intensity (a.u.)
23,CGCCATGGGAGCACTCCCCATCTTGTCCTCTACCGCCGCGCGGAGTCACCTAGTGCAG,3250 fluorescence intensity (a.u.)
24,AATCAGATGATCGGTGCTGCAGCCATCATTGAAGCCTGTGCGGAGTCACCTAGTGCAG,3400 fluorescence intensity (a.u.)
25,CGACGTCGGCGAGGGAGGGCTTCCTGGGCACGTCGGCGAGCGGAGTCACCTAGTGCAG,3150 fluorescence intensity (a.u.)
26,TGGAGGCGACGTGGCGGTCGTTGACTCGTTGTGTGCTCGACGGAGTCACCTAGTGCAG,7090 fluorescence intensity (a.u.)
27,AATGAGATACTTAGACTTGTGAGGCCCGACGTGTCCAATCCGGAGTCACCTAGTGCAG,4470 fluorescence intensity (a.u.)

row,Sequence,binding signal
1,AGAGAGAGGGGAGAGGGGTGGAAGGGGAATATGGTAGCTGCGGAGTCACCTAGTGCAG,3330 fluorescence intensity (a.u.)
2,CTATAATTTAAACATGTAAAGTTTACGTGTATATAAATTTCGGAGTCACCTAGTGCAG,3160 fluorescence intensity (a.u.)
3,AAAATTCGAATCAGGCGGAGCCACCTCACCTCGCCGCGGCCGGAGTCACCTAGTGCAG,5020 fluorescence intensity (a.u.)
4,ACTCCCTCGACGGTTTTGGAGGGCGATTTTGCTGACGTGGCGGAGTCACCTAGTGCAG,47600 fluorescence intensity (a.u.)
5,ACATCATCGGCTACGTCAGGTCCAGCGCCGCCGCCAAGGCCGGAGTCACCTAGTGCAG,6640 fluorescence intensity (a.u.)
6,TTGCTTGCGAGCAAAGGTGGAGTTCATGCCCTCATCATATCGGAGTCACCTAGTGCAG,3710 fluorescence intensity (a.u.)
7,GAGGGTTTTAATTACTCACTGACATGTAGGGTCACGGGGTCGGAGTCACCTAGTGCAG,4390 fluorescence intensity (a.u.)
8,AGAGGTTCAAACTGTATATGTTCTAGACCATTCACAAGCTCGGAGTCACCTAGTGCAG,64100 fluorescence intensity (a.u.)
9,ATGCCATTGATTCAATAGTGAATCATCGTTCTTTCTGGATCGGAGTCACCTAGTGCAG,3550 fluorescence intensity (a.u.)
10,CGGGTAGGCGAACACGTCGCTGACGCCGCACCGCTCCAGCCGGAGTCACCTAGTGCAG,6760 fluorescence intensity (a.u.)
11,CCCCTCCGCCTCGTCCCCATCGGCCACTGCCACCACCGCCCGGAGTCACCTAGTGCAG,3700 fluorescence intensity (a.u.)
12,ATGTCGCTGTGGCTCATCCGGCCCAAGCCCATTTCCCCACCGGAGTCACCTAGTGCAG,29500 fluorescence intensity (a.u.)
13,CCCTCAAGGGCTCAAAACACTCAAACAGTTCTACATATATCGGAGTCACCTAGTGCAG,57600 fluorescence intensity (a.u.)
14,ATCTACTGATTTACAACCTCCTTAATTAACAAGCACGGGTCGGAGTCACCTAGTGCAG,24600 fluorescence intensity (a.u.)
15,AATCAACAAATAACTAATATTCTTACATCAGCTACTATAACGGAGTCACCTAGTGCAG,28600 fluorescence intensity (a.u.)
16,TTTCAGAGTTTGAAGTTGGAAATCAACCTTGTTGTTCTCTCGGAGTCACCTAGTGCAG,63100 fluorescence intensity (a.u.)
17,GCAAACAAAATATACCTGCCAAGTCAACTTCACGGCCGGACGGAGTCACCTAGTGCAG,4280 fluorescence intensity (a.u.)
18,GTTTGGAATTTTGGATAGAAATTCCGGGCGTGACACATCGCGGAGTCACCTAGTGCAG,5880 fluorescence intensity (a.u.)
19,TCACCCTGTCCTCGTCACGTCCCATTTTACATCCACCACCCGGAGTCACCTAGTGCAG,6570 fluorescence intensity (a.u.)
20,GACGTGATAAAGAAGTTCAGATTTAGAAATAAATTTGAAGCGGAGTCACCTAGTGCAG,3820 fluorescence intensity (a.u.)
21,GATCATGAGCTCCACGGCGGCCAACGTGGCGGCGCCGACGCGGAGTCACCTAGTGCAG,8640 fluorescence intensity (a.u.)
22,GGAATGGATAGTGTTCTCGGAAGGAAATTGGTGCTGATGTCGGAGTCACCTAGTGCAG,45600 fluorescence intensity (a.u.)
23,CCCCTACTATTTTCTAGGCTAGGAAGCGTGCGATCTTTTCCGGAGTCACCTAGTGCAG,3240 fluorescence intensity (a.u.)
24,GATGGGCTTGTGCTGACATCATCTATACGTGCTTTGCTCCCGGAGTCACCTAGTGCAG,14500 fluorescence intensity (a.u.)
25,CCAACCCATCTCCACCGTCCATCTCCATCCGACGCCTCCCCGGAGTCACCTAGTGCAG,24300 fluorescence intensity (a.u.)
26,GGCGTATTCCAAAAGCCTTGGCCACCATTATTGCGTGGCACGGAGTCACCTAGTGCAG,6820 fluorescence intensity (a.u.)
27,AGCTAGAACGCACAGACTTTAGGCTTTAGGTACGATGATGCGGAGTCACCTAGTGCAG,43300 fluorescence intensity (a.u.)
